According to the supplement of paper PMC10849652:
Targets with a hit are over-represented here; the source holds about 7,900 in all. About 0.6% of all pairs of compound and target were hits. Values without a mark were called inactive.

Target: ZNF622 (UniProt Q969S3)
Experiment: log2 fold change, soluble protein after heating vs DMSO (PISA); higher = thermal stabilisation; K562 cells, 10 uM, 30 min; active = over 0.2 and 3.5 SD of the protein, either way, in both replicates (recomputed)
How it was run: (§1)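 Quantification of soluble protein used TMTpro 16plex LC-MS/MS, with channel sums equalised. Samples were the supernatant after 21,000xg for 90 min of pooled aliquots from K562 cells (2×10^6 cells/mL) treated with 10 μM compound for 30 min, heated for 3 min over 48°C-58°C, and extracted in PBS with 0.5% NP-40 at 4°C. Values, from duplicates, describe thermal stability against control samples on a log2 fold-change scale.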

Sequence of ZNF622 (Q969S3 whole entry, looked up): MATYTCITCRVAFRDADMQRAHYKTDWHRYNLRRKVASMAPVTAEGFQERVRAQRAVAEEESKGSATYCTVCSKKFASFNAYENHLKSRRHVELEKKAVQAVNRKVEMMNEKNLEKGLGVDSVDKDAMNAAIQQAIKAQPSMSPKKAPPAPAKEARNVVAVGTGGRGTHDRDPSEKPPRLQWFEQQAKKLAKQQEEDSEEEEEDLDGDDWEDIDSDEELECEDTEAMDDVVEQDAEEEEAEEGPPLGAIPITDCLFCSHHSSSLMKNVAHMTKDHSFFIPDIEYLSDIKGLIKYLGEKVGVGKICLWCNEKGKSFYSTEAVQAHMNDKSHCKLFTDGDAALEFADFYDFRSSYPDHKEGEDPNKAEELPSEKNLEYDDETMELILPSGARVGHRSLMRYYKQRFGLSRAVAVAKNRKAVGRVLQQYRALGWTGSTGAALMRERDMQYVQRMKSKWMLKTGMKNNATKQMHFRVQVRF

Point of comparison: C#Cc1cccc(Nc2ncnc3cc(OCCOC)c(OCCOC)cc23)c1 [erlotinib], log2 fold change 0.056. Against it:
- Cc1ccc(NC(=O)c2ccc(CN3CC[C@H](N(C)C)C3)c(C(F)(F)F)c2)cc1Nc1nccc(-c2cncnc2)n1 [bafetinib] — within 0.2 log units, 0.021
- CNC(=O)c1ccc(Nc2ncc(C(F)(F)F)c(NCc3nccnc3N(C)S(C)(=O)=O)n2)cc1 [defactinib] — within 0.2 log units, 0.057
- CCCS(=O)(=O)Nc1ccc(F)c(C(=O)c2c[nH]c3ncc(Cl)cc23)c1F — within 0.2 log units, 0.023
- Cc1ccc(NC(=O)c2cccc(N(C)C)c2)cc1NC(=O)c1ccc(O)cc1 — within 0.2 log units, -0.036
- CCN(CCCOc1ccc2c(Nc3cc(CC(=O)Nc4cccc(F)c4)[nH]n3)ncnc2c1)CCOP(=O)(O)O [barasertib] — within 0.2 log units, -0.001
- COC(=O)[C@H](CCSC)NC(=O)c1ccc(NC[C@@H](N)CS)cc1-c1ccccc1 — within 0.2 log units, 0.005
- CCCS(=O)(=O)Nc1ccc(F)c(C(=O)c2c[nH]c3ncc(-c4ccc(Cl)cc4)cc23)c1F [vemurafenib] — within 0.2 log units, 0.012
- O=C1NC(=O)/C(=C\c2ccc3nccnc3c2)S1 — within 0.2 log units, -0.004
- CC(C)c1cnn2c(NCc3ccccc3)cc(NCCCCCCN)nc12 — within 0.2 log units, -0.011
- Cn1cncc1[C@@](N)(c1ccc(Cl)cc1)c1ccc2c(c1)c(-c1cccc(Cl)c1)cc(=O)n2C [tipifarnib] — within 0.2 log units, -0.048
- Cc1ccc(Sc2cncc3sc(C(N)=O)cc23)cc1 — within 0.2 log units, -0.022
- CNC(=O)c1ccccc1Nc1nc(Nc2ccc(N3CCOCC3)cc2OC)ncc1Cl — within 0.2 log units, 0.045
- CN(CCOc1ccc(C[C@@H]2SC(=O)NC2=O)cc1)c1ccccn1 (racemic) [rosiglitazone] — within 0.2 log units, 0.027
- Cn1cc(-c2ccc3nnc(C(F)(F)c4ccc5ncccc5c4)n3n2)cn1 — within 0.2 log units, 0.024
- CC(C)(C)Cn1c(N)nc2ccc(-c3[nH]c(C(C)(C)C)nc3-c3ccc(F)cc3)nc21 [ralimetinib] — within 0.2 log units, -0.019
- Cc1ccc(C(=O)N(CCCN)[C@@H](c2nc3cc(Cl)ccc3c(=O)n2Cc2ccccc2)C(C)C)cc1 [ispinesib] — within 0.2 log units, 0.062
- CC[C@@H]1C(=O)N(C)c2cnc(Nc3ccc(C(=O)N[C@H]4CC[C@H](N5CCN(CC6CC6)CC5)CC4)cc3OC)nc2N1C(C)C [volasertib] — within 0.2 log units, 0.138
- CS(=O)(=O)CCNCc1ccc(-c2ccc3ncnc(Nc4ccc(OCc5cccc(F)c5)c(Cl)c4)c3c2)o1 [lapatinib] — within 0.2 log units, 0
- CCn1c(C(=O)N(C2CC2)C2CC2)cc2c3c(ncn3C)c(Nc3cc(C)n(C)n3)nc21 — within 0.2 log units, 0.005
- NC(=O)c1ccc2nc(-c3ccc(Oc4ccc(Cl)cc4)cc3)[nH]c2c1 — within 0.2 log units, 0.007
- CC(C)C[C@@H](C=O)NC(=O)[C@H](CC(C)C)NC(=O)[C@H](CC(C)C)NC(=O)OCc1ccccc1 — within 0.2 log units, -0.036
- C=CC(=O)N1CCC[C@@H](n2nc(-c3ccc(Oc4ccccc4)cc3)c3c(N)ncnc32)C1 [ibrutinib] — within 0.2 log units, -0.003
- CN(C)CC(=O)Nc1ccc2[nH]c(=O)c3ccccc3c2c1 — within 0.2 log units, -0.024
- NCC(=O)Nc1ccc(-n2nc(C(F)(F)F)cc2-c2ccc3c(ccc4ccccc43)c2)cc1 — within 0.2 log units, -0.016
- O=C(Nc1cccc(Nc2ncc(Br)c(NCCc3cnc[nH]3)n2)c1)N1CCCC1 — within 0.2 log units, 0.022
- Oc1cc(-c2nc(-c3ccccc3)[nH]c2-c2ccncc2)ccc1Cl — within 0.2 log units, 0.016
- CN1CCc2c(c3ccccc3n2Cc2ccc(C(=O)NO)cc2)C1 [Tubastatin A] — within 0.2 log units, 0.018
- COc1cc2nc(-c3cc(F)ccc3O)nc(N[C@@H]3CNC[C@H]3C(C)(C)O)c2cc1OC — within 0.2 log units, 0.028

In the case of Cc1ccc2c(=O)c3ccccc3n(CCCN)c2c1C, the log2 fold change is reported as -0.285 (active).

Target: ZRANB2 (UniProt O95218)
Experiment: as above
How it was run: as §1

Sequence of ZRANB2 (O95218 whole entry, looked up): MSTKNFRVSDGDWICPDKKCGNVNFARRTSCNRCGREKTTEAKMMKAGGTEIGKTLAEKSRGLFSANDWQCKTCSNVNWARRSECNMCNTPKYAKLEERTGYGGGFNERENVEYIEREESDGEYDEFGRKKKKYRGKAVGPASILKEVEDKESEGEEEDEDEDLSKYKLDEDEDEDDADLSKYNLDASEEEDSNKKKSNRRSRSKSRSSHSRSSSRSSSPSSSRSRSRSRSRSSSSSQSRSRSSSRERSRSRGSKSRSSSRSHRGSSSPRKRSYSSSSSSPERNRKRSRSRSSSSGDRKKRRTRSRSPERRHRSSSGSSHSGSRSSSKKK

Point of comparison: Cn1cncc1[C@@](N)(c1ccc(Cl)cc1)c1ccc2c(c1)c(-c1cccc(Cl)c1)cc(=O)n2C [tipifarnib], log2 fold change -0.001. Against it:
- Cc1ccc(NC(=O)c2ccc(CN3CC[C@H](N(C)C)C3)c(C(F)(F)F)c2)cc1Nc1nccc(-c2cncnc2)n1 [bafetinib] — within 0.2 log units, -0.014
- CNC(=O)c1ccc(Nc2ncc(C(F)(F)F)c(NCc3nccnc3N(C)S(C)(=O)=O)n2)cc1 [defactinib] — within 0.2 log units, -0.046
- CCCS(=O)(=O)Nc1ccc(F)c(C(=O)c2c[nH]c3ncc(Cl)cc23)c1F — within 0.2 log units, -0.02
- Cc1ccc(NC(=O)c2cccc(N(C)C)c2)cc1NC(=O)c1ccc(O)cc1 — within 0.2 log units, -0.012
- CCN(CCCOc1ccc2c(Nc3cc(CC(=O)Nc4cccc(F)c4)[nH]n3)ncnc2c1)CCOP(=O)(O)O [barasertib] — within 0.2 log units, -0.01
- COC(=O)[C@H](CCSC)NC(=O)c1ccc(NC[C@@H](N)CS)cc1-c1ccccc1 — within 0.2 log units, 0.05
- CCCS(=O)(=O)Nc1ccc(F)c(C(=O)c2c[nH]c3ncc(-c4ccc(Cl)cc4)cc23)c1F [vemurafenib] — within 0.2 log units, -0.014
- O=C1NC(=O)/C(=C\c2ccc3nccnc3c2)S1 — within 0.2 log units, 0.051
- CC(C)c1cnn2c(NCc3ccccc3)cc(NCCCCCCN)nc12 — within 0.2 log units, 0.014
- Cc1ccc(Sc2cncc3sc(C(N)=O)cc23)cc1 — within 0.2 log units, -0.04
- CNC(=O)c1ccccc1Nc1nc(Nc2ccc(N3CCOCC3)cc2OC)ncc1Cl — within 0.2 log units, 0.002
- CN(CCOc1ccc(C[C@@H]2SC(=O)NC2=O)cc1)c1ccccn1 (racemic) [rosiglitazone] — within 0.2 log units, -0.055
- Cn1cc(-c2ccc3nnc(C(F)(F)c4ccc5ncccc5c4)n3n2)cn1 — within 0.2 log units, 0.036
- CC(C)(C)Cn1c(N)nc2ccc(-c3[nH]c(C(C)(C)C)nc3-c3ccc(F)cc3)nc21 [ralimetinib] — within 0.2 log units, -0.014
- Cc1ccc(C(=O)N(CCCN)[C@@H](c2nc3cc(Cl)ccc3c(=O)n2Cc2ccccc2)C(C)C)cc1 [ispinesib] — within 0.2 log units, 0.005
- CC[C@@H]1C(=O)N(C)c2cnc(Nc3ccc(C(=O)N[C@H]4CC[C@H](N5CCN(CC6CC6)CC5)CC4)cc3OC)nc2N1C(C)C [volasertib] — within 0.2 log units, 0.1
- CS(=O)(=O)CCNCc1ccc(-c2ccc3ncnc(Nc4ccc(OCc5cccc(F)c5)c(Cl)c4)c3c2)o1 [lapatinib] — within 0.2 log units, 0.018
- C#Cc1cccc(Nc2ncnc3cc(OCCOC)c(OCCOC)cc23)c1 [erlotinib] — within 0.2 log units, 0.005
- CCn1c(C(=O)N(C2CC2)C2CC2)cc2c3c(ncn3C)c(Nc3cc(C)n(C)n3)nc21 — within 0.2 log units, 0.014
- NC(=O)c1ccc2nc(-c3ccc(Oc4ccc(Cl)cc4)cc3)[nH]c2c1 — within 0.2 log units, -0.015
- CC(C)C[C@@H](C=O)NC(=O)[C@H](CC(C)C)NC(=O)[C@H](CC(C)C)NC(=O)OCc1ccccc1 — within 0.2 log units, -0.027
- C=CC(=O)N1CCC[C@@H](n2nc(-c3ccc(Oc4ccccc4)cc3)c3c(N)ncnc32)C1 [ibrutinib] — within 0.2 log units, 0.013
- CN(C)CC(=O)Nc1ccc2[nH]c(=O)c3ccccc3c2c1 — within 0.2 log units, -0.048
- NCC(=O)Nc1ccc(-n2nc(C(F)(F)F)cc2-c2ccc3c(ccc4ccccc43)c2)cc1 — within 0.2 log units, 0.067
- O=C(Nc1cccc(Nc2ncc(Br)c(NCCc3cnc[nH]3)n2)c1)N1CCCC1 — within 0.2 log units, -0.007
- Oc1cc(-c2nc(-c3ccccc3)[nH]c2-c2ccncc2)ccc1Cl — within 0.2 log units, -0.073
- CN1CCc2c(c3ccccc3n2Cc2ccc(C(=O)NO)cc2)C1 [Tubastatin A] — within 0.2 log units, -0.032
- COc1cc2nc(-c3cc(F)ccc3O)nc(N[C@@H]3CNC[C@H]3C(C)(C)O)c2cc1OC — within 0.2 log units, -0.006

With Cc1ccc2c(=O)c3ccccc3n(CCCN)c2c1C the log2 fold change was -0.399 (active).
